# Experimental data published in PubChem BioAssay (EPA / NIEHS).
# Records with an inconclusive call do not appear. Active and inactive are the calls of the source. Rule for the calls: active = hit-call score of the fitted dose curve at least 0.9, where 1 is the maximum; inconclusive = response in the unintended direction; inactive = score below 0.9.
# Target: Glycogen synthase kinase-3 beta (Homo sapiens) (UniProt P49841)
# Test: NVS_ENZ_hGSK3b: NovaScreen (NVS) Enzymatic Assay for human Glycogen Synthase Kinase-3 beta (GSK3b) (AID 2283165)
# Procedure: NVS_ENZ_hGSK3b is a biochemical, single-readout assay that uses extracted gene-proteins in a cell-free assay. Measurements were taken 1 hour after chemical dosing in a 384-well plate.NVS_ENZ_hGSK3b is one of one assay component(s) measured or calculated from the NVS_ENZ_hGSK3b assay. It is designed to make measurements of enzyme activity, a form of enzyme reporter, as detected with fluorescence intensity signals by Fluorescence and electrophoretic mobility shift technology.Data from the assay component NVS_ENZ_hGSK3b was analyzed into 1 assay endpoint. This assay endpoint, NVS_ENZ_hGSK3b, was analyzed in the positive analysis fitting direction relative to DMSO as the negative control and baseline of activity. Using a type of enzyme reporter, loss-of-signal activity can be used to understand changes in the enzymatic activity as they relate to the gene GSK3B. Furthermore, this assay endpoint can be referred to as a primary readout, because this assay has produced multiple assay endpoints where this one serves a enzymatic activity function. To generalize the intended target to other relatable targets, this assay endpoint is annotated to the kinase intended target family, where the subfamily is serine/threonine kinase.
# Binding assays used specific radioligands (tritiated, iodinated) with non-radioactive competitive displacement ligands in agonist or antagonist protocols (as indicated) and various reference compounds and inhibitors to titrate specific binding to receptors and transporters. Most enzyme assays (CYPs, kinases, phosphatases, proteases, HDACs) used recombinant protein and specific substrates (fluorescence mostly, some colorimetric and radioactive) and inhibitors, followed by a biochemical separation of substrate and product. All assays for the biochemical HTS were initially run in duplicate at a single concentration (10 uM for CYP450 assays and 25 uM for all others). Assay-chemical combinations meeting a pre-defined threshold (e.g., 30% inhibition and other criteria defined below) were then run in singleton concentration-response format with maximum concentration of 20 uM for CYPs and 50 uM for all others. Each assay was run with positive and negative controls, and concurrent controls on every plate. The follow-up (secondary) screen tested active chemical-pairs in concentration series, as well as a few additional assays not tested in the primary screen, some selected negative inactives, and several cases re-run in the concentration series for confirmatory purposes.
# Chain of Glycogen synthase kinase-3 beta (Homo sapiens) (P49841 whole entry, looked up): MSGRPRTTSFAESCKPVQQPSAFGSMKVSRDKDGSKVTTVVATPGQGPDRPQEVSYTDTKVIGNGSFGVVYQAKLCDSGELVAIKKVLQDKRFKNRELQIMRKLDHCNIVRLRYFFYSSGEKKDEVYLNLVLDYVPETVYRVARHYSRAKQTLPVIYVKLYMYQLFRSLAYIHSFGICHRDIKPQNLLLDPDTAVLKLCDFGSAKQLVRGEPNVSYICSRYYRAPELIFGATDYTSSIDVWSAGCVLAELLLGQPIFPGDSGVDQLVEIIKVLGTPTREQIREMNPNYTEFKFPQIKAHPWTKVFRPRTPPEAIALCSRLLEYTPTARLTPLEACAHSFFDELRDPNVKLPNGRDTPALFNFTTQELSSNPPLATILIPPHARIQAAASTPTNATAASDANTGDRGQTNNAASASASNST
SMILES,AC50,outcome
Nc1nc2ncc(CNc3ccc(C(=O)N[C@@H](CCC(=O)O)C(=O)O)cc3)nc2c(=O)[nH]1,41.1 µM (active),–
CC(C)=CCCC(C)=CC=O,–,inactive
COc1cccc(-c2ccc(/C=C\CN3CCCCCC3)cc2Cl)c1,–,inactive
CC(C)=CCCC(C)CCO (stereo not given),–,inactive
CCc1cc(SCc2sc(-c3ccc(C(F)(F)F)cc3)nc2CN2CCN(c3ccc(OC)cc3)CC2)ccc1OCC(=O)O,–,inactive
CNS(=O)(=O)c1cc(C(=O)N2CCC(CCN3C4CCC3CC(n3c(C)nc5ccccc53)C4)(c3cccc(F)c3)CC2)c(Cl)cc1F (stereo not given),–,inactive
CCCCCCCCO,–,inactive
CC[C@H](C)C(=O)O[C@H]1C[C@@H](C)C=C2C=C[C@H](C)[C@H](CC[C@@H]3C[C@@H](O)CC(=O)O3)[C@H]21,–,inactive
CCOC(=O)COc1ccc2c(c1)CC(NCC(O)c1cccc(Cl)c1)CC2 (stereo not given),–,inactive
O=P(OC(CCl)CCl)(OC(CCl)CCl)OC(CCl)CCl,–,inactive
Cc1ccc(N)cc1O,–,inactive
O=C(OC[C@H]1O[C@@H](OC(=O)c2cc(O)c(O)c(OC(=O)c3cc(O)c(O)c(O)c3)c2)[C@H](OC(=O)c2cc(O)c(O)c(OC(=O)c3cc(O)c(O)c(O)c3)c2)[C@@H](OC(=O)c2cc(O)c(O)c(OC(=O)c3cc(O)c(O)c(O)c3)c2)[C@@H]1OC(=O)c1cc(O)c(O)c(OC(=O)c2cc(O)c(O)c(O)c2)c1)c1cc(O)c(O)c(OC(=O)c2cc(O)c(O)c(O)c2)c1,0.000698 µM (active),–
CC(C)=CCC/C(C)=C/CO,–,inactive
CCCC(=O)OCC,–,inactive
CC1(C)C(=O)N(Br)C(=O)N1Br,–,inactive
Clc1nc(Cl)c(Cl)c(Cl)c1Cl,–,inactive
CC1=CC(=O)CC(C)(C)C1,–,inactive
CCN(C(=O)c1cc(C)cc(OC[C@H](C)Nc2ccncc2)c1)C(C)C,–,inactive
CN(C)c1ccc(N=NS(=O)(=O)O)cc1,–,inactive
COCCOc1cc2cc(C(=O)NC3CCN(C(C)C)CC3)n(CC(=O)Nc3ccc(Cl)cn3)c2cn1,–,inactive
O=C(O)c1cc(N=Nc2ccc(S(=O)(=O)Nc3ccccn3)cc2)ccc1O,–,inactive
COc1ccc2sc(C(=O)Nc3nnn[nH]3)c(OC(C)C)c2c1,1.42 µM (active),–
CN(C)c1ccc(Cc2ccc(N(C)C)cc2)cc1,–,inactive
O=C1OC(=O)C2C3C=CC(C3)C12 (stereo not given),–,inactive
Cc1ccc(S(=O)(=O)O)cc1C,–,inactive
